Assay results from ChEMBL document CHEMBL3988442, “University of Dundee, Small-Polar-MMV Screening Library” (2021).
About 440 (0.52%) of roughly 85,000 compounds showed an effect of 50% or more. The full list was thinned out, with strong results kept by preference.

Assay: In vitro enzyme assay to detect hydrolysis of chlorophenol red-beta-D-[…] directly proportional to the number of Toxoplasma stably expressing beta-galactosidase
Assay type: functional, organism-based, Toxoplasma gondii
Design: scale not given: in the data most compounds retested in dose-response had high values

SMILES	Percent Effect (50 µM) [%]	Percent Effect (10 µM) [%]
CNC(=O)CN(C)C(=O)CCc1ccc(Br)cc1F	0.9597	–
CC(C1CCN(Cc2c[nH]cn2)CC1)N1CCCC1 (stereo unspecified)	21.18	–
CC(C)(C)NC(=O)CNC(C)(C)c1nccs1	-6.241	–
O=C(NC1CCCSC1)N(CCO)C1CC1 (stereo unspecified)	98.6	–
Cn1ncc2c(N3CCC3)nc(-c3ccncc3)nc21	–	-3.528
O=C(CCC1CCCCC1)N1CC[S+]([O-])CC1	-3.074	–
CC(=O)NCCCS(=O)(=O)c1ncccc1Cl	60.86	–
CNC(=O)[C@@H]1CCCN1	-5.087	–
Cc1cccc(OCc2ccc(C(=O)N3N=CCC3(O)C(F)(F)F)o2)c1 (stereo unspecified)	–	93.63
Cc1cn(-c2ccc(C#N)cc2)nc1N	-9.418	–
CS(=O)(=O)N1CCOCC2(CCN(c3ccccn3)C2)C1.O=C(O)C(F)(F)F (stereo unspecified)	–	93.48
CCC(NC(=O)c1cc(N)[nH]n1)c1nc(C)c[nH]1 (stereo unspecified)	4.795	–
COc1cccc(COCC(=O)N2CCCC(n3cncn3)C2)c1 (stereo unspecified)	–	5.194
Cc1nn(C)c(=O)c2nn(-c3ccc(F)cc3)c(C)c12	–	-17.45
CCCc1nc(N2CCCC(C)C2)c2c(n1)c(C)nn2CC (stereo unspecified)	–	19
Cn1ncc(C(=O)N2CCOCC2)c1Cl	–	29.02
Cc1cc(C(=O)NCc2cccn2C)nn1C	–	1.66
CC(=O)NC(C(=O)N(C)Cc1cccs1)C(C)C (stereo unspecified)	4.166	–
O=C(NC1CCNC1)C1CCC1 (stereo unspecified)	7.426	–
NCc1ccc(N2CCS(=O)(=O)CC2)cc1	2.889	–
CCc1c(C)nc(-n2nc(C3CC3)cc2NC(C)=O)[nH]c1=O	–	-1.935
Cc1nn(C)cc1-c1cc(C(F)(F)F)nc(NC2CCN(C)CC2)n1	–	3.167
Cn1nccc1CCC(=O)NCCN1CCCC1	10.39	–
CCc1nc(NCCCn2cccn2)c2c(n1)c(C)nn2CC	–	14.75
CCc1noc(CC)c1CNC(=O)Nc1cccc(C(=O)N(C)C)c1	–	-1.441
Cc1ccoc1C(=O)NC1CCN(Cc2ccccc2C#N)CC1	–	-1.883

SMILES	Percent Effect (50 µM) [%]	Percent Effect (10 µM) [%]
Cc1ccc(F)cc1NC(=O)C(C)Nc1cnn(C)c1 (stereo unspecified)	17.75	–
Cc1cc(N2CCOC(CN(C)CC(N)=O)C2)ccn1 (stereo unspecified)	2.869	–
C1CC(C2CCOC2)CCN1 (stereo unspecified)	0.8119	–
COCCN(CCOC)CC(=O)N(C)C	56.58	–
Cc1c(-c2nc(-c3cccc(CN4CCOCC4)c3)no2)cnn1C	–	8.571
CC(O)CN1CCN(Cc2cccc(C(=O)N(C)C)c2)CC1 (stereo unspecified)	–	5.816
Cc1cnccc1NCCNC(=O)[C@H]1CCC[C@H](O)C1	-11.82	–
O=C(N[C@@H]1CCOC[C@H]1O)c1ccncc1	-0.1422	–
CCN(CC)CCNc1nc(C(C)C)nc2c(C)nn(CC)c12	–	58.79
Cc1nc(N2CCN(c3ccccc3)CC2)c2c(n1)c(C)nn2C	–	52.19
Cn1cc(N2CC3(COCCN(Cc4nccs4)C3)OCC2=O)cn1.O=C(O)C(F)(F)F (stereo unspecified)	–	3.864
CO[C@H]1[C@@H]2CC[C@H]1CN(c1nc(C)nc3ccsc13)C2	–	70.73
CC(=O)c1cccc(OCC(=O)NC2CCCC2)c1	-4.665	–
Cn1cc(C(=O)NCCc2noc(C3CC3)n2)cn1	-7.141	–
CNC(=O)C1CNC1	0.513	–
CCc1nnc(Nc2cc(C)nc(C3CCN(c4ccncn4)C3)n2)s1 (stereo unspecified)	–	84.37
CNc1ncc2c(n1)CN(CCc1ccc(F)cc1)C2=O	–	-13.73
COC[C@@H]1CCC[C@]12CN(Cc1ccco1)CCO2.O=C(O)C(F)(F)F	–	-8.533
CC(C)C(NC(=O)Cn1cnnn1)c1cccs1 (stereo unspecified)	19.15	–
CN(Cc1noc(C2CC2)n1)C1CCN(Cc2ccccc2C#N)C1 (stereo unspecified)	–	2.644
COC(=O)c1ccc(NC(C)=O)cc1	6.6	–
Cc1ccc(C(=O)COC(=O)c2cccnc2N)cc1	-8.374	–
Cc1nn(C)c2c(=O)n(Cc3ccccc3)nnc12	–	61.89
N#Cc1ccc(-n2nccc2N)cc1	92.39	–
COCc1cccc(C(=O)Nc2ccncc2)c1	-8.978	–
Cc1ccc(CN(C)C(=O)Cn2cnnn2)o1	88.2	–

SMILES	Percent Effect (50 µM) [%]	Percent Effect (10 µM) [%]
Cc1cc(CN)nc(N2CCCC2)n1	-18.34	–
Cn1nccc1C(=O)NC1CCc2ccccc2OC1 (stereo unspecified)	1.645	–
c1cc(-c2cnccn2)cc(-c2ccn(CCN3CCCC3)n2)c1	–	1.269
Cn1ccc2ccc(NS(=O)(=O)C3CC3)cc2c1=O	65.83	–
CCn1cc(CN(C)S(=O)(=O)c2ccc(C)c(C)c2)cn1	–	6.128
O=C(NCC(F)(F)F)c1ccccc1NCCCO	5.629	–
CCc1cccc(C)c1NC(=O)CN1CCNC(=O)C1	-0.5853	–
Cc1cc(NC(=O)C(C)N(C)Cc2cc(C)on2)on1 (stereo unspecified)	5.589	–
C[C@@H]1CN(C(=O)c2ccc(=O)[nH]c2)C[C@]1(C)O	3.055	–
Cc1nn(C)c(C)c1NC(=O)N1CCSCC1	-12.54	–
CC(C(=O)N1CCOCC1)N1CCC(CO)CC1 (stereo unspecified)	-3.94	–
Nc1cc(-c2c[nH]nc2C2CCN(C(=O)C3CCCC3)C2)ccn1 (stereo unspecified)	–	5.055
COc1cc(Br)cnc1C#N	-14.47	–
CC(CN)C(=O)Nc1cn[nH]c1 (stereo unspecified)	55.25	–
CC(C)C(CC(=O)NCC(N)=O)c1ccccc1 (stereo unspecified)	0.4392	–
NS(=O)(=O)c1ccc(Sc2ccc(F)cc2F)nc1	-8.713	–
CCC(=O)NC1CCN(C(=O)c2ccco2)CC1	-8.488	–
Cn1nccc1C(N)=O	-25	–
COc1ccc(Cl)cc1CNCCSc1nnnn1C	-8.775	–
Cc1ccc(CN2Cc3nnn(C)c3C(COCC(=O)N(C)C)C2)s1.O=C(O)C(F)(F)F (stereo unspecified)	–	-13.89
CSCC(CCO)NC(=O)c1cccc(F)c1Cl (stereo unspecified)	–	-17.37
CCOc1ncccc1C(=O)N1CCCN(CC)CC1	8.353	–
Cc1cc(CN)sc1C	12.43	–
CCN(CC(=O)NC)C(=O)C(C)SC (stereo unspecified)	23.69	–
